According to PubChem BioAssay AID1159537 (DiRusso Lab, Biochemistry Department, University of Nebraska, 2015):
Among all 44,000 compounds or so, about 370 (0.84%) were called active. No rule for the calls is given here. Shown is part of a subset that was picked to be rich in actives.

Assay: compounds raising algal triacylglycerol storage – qHTS, Chlamydomonas reinhardtii, primary screen (AID 1159537);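 also: hits raise Nile Red signal meaning more stored TAG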
Settings: Chlamydomonas reinhardtii TAG, Nile Red fluorescence, 72 h; screened at 10 µM (by protocol)

| Compound | outcome |
| --- | --- |
| CN1CCN(C(=O)c2sc3cc(Cl)ccc3c2Cl)CC1 | active |
| CC(=O)c1ccc(NC(=O)COc2ccc(Br)c(C)c2)cc1 | inactive |
| Cc1ccc(C(C)C)cc1OCCN1CCCC1 | inactive |
| CCc1ccc(N2CC(C(=O)NC(C)CC)CC2=O)cc1 (stereo not given) | inactive |
| CCCc1ccc(OCC(O)CN2CCN(CCO)CC2)cc1 (stereo not given) | inactive |
| Cc1ccc(N2CCN(C3CCCCCC3)CC2)cc1 | active |
| CC(C)c1ccc(OCC(=O)N2CCCC2)cc1 | inactive |
| Cc1ccc2c(Cl)c(C(=O)Nc3cc(S(N)(=O)=O)ccc3C)sc2c1 | inactive |
| O=C(O)c1ccccc1C(=O)c1ccc(O)cc1O | inactive |
| O=C(O)Cn1c2ccccc2c2cc([N+](=O)[O-])ccc21 | inactive |
| CCOc1ccc(-c2cc(C(=O)NCc3ccccn3)c3ccccc3n2)cc1 | inactive |
| Cc1nc(-c2c[nH]c3ccccc23)cs1 | inactive |
| CCOC(=O)N1CCN(C2CCN(CC)CC2)CC1 | inactive |
| CC(=O)Nc1ccc(CN2CCOCC2)cc1 | inactive |
| CC(=O)c1nc2cc([N+](=O)[O-])ccc2n1Cc1ccccc1 | active |
| Cc1cc(C)c2nc(C)cc(Nc3ccc4c(c3)OCCO4)c2c1 | inactive |
| Cn1c(SCC(=O)Nc2ccccc2)nc2ccccc21 | inactive |
| O=C(Nc1ccccc1C(=O)NCCN1CCOCC1)c1cccc(I)c1 | inactive |
| OCCN(Cc1ccccc1)Cc1ccc(-c2ccccc2)cc1 | inactive |
| CC1CCCN(CCCCOc2ccccc2F)C1 (stereo not given) | inactive |
